Results with a measured potency or affinity are listed apart.
Tests used:
Klebsiella pneumoniae = details: Concentration 32 ug.mL-1;; ASSAY_TEST Inhibition of Bacterial Growth; detection method Absorption (OD600); MEDIA CAMHB; plate type 384well; NBS; CORNING #3640; time 18 hr
Candida albicans = details: Concentration 32 ug.mL-1; ASSAY_TEST Inhibition of Fungal Growth; detection method Absorption (OD530)
Cryptococcus neoformans = details: Concentration 32 ug.mL-1; ASSAY_TEST Inhibition of Fungal Growth; detection method Resazurin; Absorption (OD600-OD570); plate type 384well; NBS; CORNING #3640

| SMILES | Inhibition (Klebsiella pneumoniae) | Inhibition (Candida albicans) | Inhibition (Cryptococcus neoformans) |
| --- | --- | --- | --- |
| COc1ccccc1Cn1c(=O)c2sccc2n2c(=O)n(Cc3cccc(C)c3)nc12 | 9.07% | 1.33% | -25.61% |
| Cc1oc(-c2cccc(Cl)c2)nc1CSc1nc2ccccc2n2c(C(C)C)nnc12 | 8.12% | 1.38% | -17.47% |
| O=C(Cn1nc2ccc(-c3ccccc3)nn2c1=O)Nc1cccc(Cl)c1 | 2.74% | 18.56% | -15.44% |
| Cc1ccc(Sc2nccn3c(=O)n(CC(=O)Nc4cccc(Cl)c4)nc23)c(C)c1 | 8.68% | 4.74% | -21.78% |
| CCc1ccc(NC(=O)CSc2nnc3ccc(C(=O)Nc4cccc(F)c4)cn23)cc1 | 0.94% | 1.65% | -4.96% |
| Cc1ccc(-c2ccc3nn(CC(=O)Nc4ccc(Cl)cc4F)c(=O)n3n2)cc1 | 13.29% | -0.74% | -20.92% |
| CCC(C)NC(=O)Cn1nc2n(Cc3cccs3)c(=O)c3sccc3n2c1=O (stereo not drawn) | 6.55% | 0.06% | -19.39% |
| COc1cc(NC(=O)CSc2nnc3c(=O)n(-c4ccc(C)c(C)c4)ccn23)cc(OC)c1 | 2.77% | 1.66% | -9.37% |
| Cc1ccc(F)cc1NC(=O)CSc1nc2ccccc2n2c(C)nnc12 | 10% | 1.14% | -19.09% |
| COc1ccccc1-n1ccn2c(SCC(=O)Nc3ccc4c(c3)OCO4)nnc2c1=O | 8.58% | 4.47% | -4.47% |
| O=c1n(Cc2ccc3c(c2)OCO3)nc2c(S(=O)(=O)N3CCCC3)cccn12 | 5.42% | 0.37% | -5.87% |
| CCCCOc1ccc(-c2cc3c4nnc(SCC(=O)Nc5ccc(CC)cc5)n4ccn3n2)cc1 | 9.73% | 2.18% | -11.7% |
| CCOc1ccc(-n2ccn3c(SCC(=O)NCc4ccc(Cl)cc4)nnc3c2=O)cc1 | 11.7% | 0.49% | -7.68% |
| CCC(Sc1nnc2c(=O)n(-c3ccccc3)ccn12)C(=O)Nc1cc(F)ccc1F (stereo not drawn) | 10.28% | 0.38% | -17.31% |
| Cc1nnc2ccc(S(=O)(=O)N(Cc3ccccc3F)c3cccc(Cl)c3)cn12 | 8.99% | -0.66% | -11.57% |
| O=C1CCCN1c1ccc(Cn2nc3ccc(-c4ccccc4)nn3c2=O)cc1 | 10.51% | -0.02% | -12.26% |
| Cc1ccc(NC(=O)Cn2nc3c(SCc4ccccc4)nccn3c2=O)cc1C | 8.81% | 15.8% | -18.48% |
| COc1ccc(NC(=O)Cn2nc3nc(N4CCOCC4)ccn3c2=O)cc1Cl | 17.46% | 1.98% | -8.34% |
| Cc1ccc(NC(=O)Cn2nc3c(SCc4ccc(Cl)cc4)nccn3c2=O)c(C)c1 | 13.7% | 0.54% | -21.97% |
| Cn1c(=O)c2ccc(C(=O)NC3CCCCC3)cc2n2c(=O)n(CC#N)nc12 | 3.72% | 1.15% | -18.77% |
| COC(=O)c1ccc(Cn2nc3ccc(S(=O)(=O)N4CCCCCC4)cn3c2=O)o1 | 1.98% | -1.08% | -5.87% |

| SMILES | Inhibition (Klebsiella pneumoniae) | Inhibition (Candida albicans) | Inhibition (Cryptococcus neoformans) |
| --- | --- | --- | --- |
| COc1cccc(-n2ccn3c(SCC(=O)Nc4ccc(Br)cc4)nnc3c2=O)c1 | -3.95% | 5.78% | -9.82% |
| Cc1nnc2c(S(=O)(=O)N(Cc3cc(F)cc(F)c3)c3cccc(F)c3)cccn12 | 4.57% | 6.53% | -8.02% |
| O=C(Cn1nc2ccc(-c3ccccc3)nn2c1=O)Nc1ccc(F)cc1 | 7.53% | 0.88% | -10.36% |
| CCCCn1c(=O)c2sccc2n2c(=O)n(CC(=O)c3ccc(C)cc3C)nc12 | 10.99% | -0.48% | -20% |
| O=C(Cn1nc2ccc(C(=O)NCc3ccccc3)cn2c1=O)Nc1ccc2c(c1)OCO2 | 7.16% | 3.87% | -36.87% |
| O=C(CSc1nnc2c3cc(-c4ccc(F)cc4)nn3ccn12)NCCc1ccccc1 | 7.72% | 2.21% | -23.19% |
| Cc1ccc(Sc2nccn3c(=O)n(CC(=O)N4CCN(c5ccc(F)cc5)CC4)nc23)c(C)c1 | -6.63% | 1.39% | -106.74% |
| COc1cccc(-n2ccn3c(SCc4ccccc4Cl)nnc3c2=O)c1 | 8.33% | 2.81% | -13.51% |
| COc1ccc(CN(c2ccc(C(C)C)cc2)S(=O)(=O)c2cccn3cnnc23)cc1 | 7.8% | 1.9% | -7.62% |
| CCOC(=O)c1ccc(NC(=O)CSc2nnc3c4cc(-c5ccc(OC)cc5)nn4ccn23)cc1 | 14.8% | -1.16% | -22.98% |
| Cc1cc2nn(CC(=O)Nc3ccc(F)cc3C)c(=O)n2c(Nc2ccc(F)cc2)n1 | 7.08% | 9.27% | -2.95% |
| COC(=O)c1ccc(NC(=O)Cn2nc3c(Oc4ccccc4)nccn3c2=O)cc1 | -0.72% | 3.86% | -10.09% |
| Cc1ccccc1N1CCN(c2nccn3c(=O)n(CC(=O)NCc4ccc(Cl)cc4)nc23)CC1 | 7.17% | 45.71% | -4.38% |
| COCCCNC(=O)CSc1nnc2c(=O)n(Cc3ccccc3)ccn12 | 17% | 2.41% | -23.49% |
| O=S(=O)(c1ccc2nncn2c1)N(Cc1ccccc1F)c1ccc(F)c(F)c1 | -0.52% | 1.44% | -2.71% |
| Cc1ccc(-c2ccc3nn(CC(=O)NCc4ccc(Cl)cc4)c(=O)n3n2)cc1C | 6.14% | 6.17% | -11% |
| COc1ccc(-n2ccn3c(-c4ccc([N+](=O)[O-])cc4)nnc3c2=O)cc1 | 13.7% | -0.61% | -26.2% |
| O=c1c2sccc2n2c(=O)n(Cc3cccc(Br)c3)nc2n1Cc1cccs1 | -22.43% | 62.43% | -21.53% |
| Cc1ccc(-c2cc3c4nn(CC(=O)Nc5ccc(Br)cc5)c(=O)n4ccn3n2)cc1C | -3.52% | 9.45% | -8.46% |
| COc1cccc(-n2ccn3c(SCC(=O)NCc4ccc(C)cc4)nnc3c2=O)c1 | 8.21% | 2% | -8.56% |
| Cc1cccc(N(C)C(=O)Cn2nc3cc(C)nc(Nc4ccc(C)c(F)c4)n3c2=O)c1 | 20.18% | 4.24% | -1.47% |

| SMILES | Inhibition (Klebsiella pneumoniae) | Inhibition (Candida albicans) | Inhibition (Cryptococcus neoformans) |
| --- | --- | --- | --- |
| CCc1ccc(N(Cc2ccc(C)cc2)S(=O)(=O)c2cccn3c(CC)nnc23)cc1 | 2.26% | 5.38% | -7.79% |
| COc1ccc(-c2cc3c4nnc(CCC(=O)NCc5ccccc5Cl)n4ccn3n2)cc1 | 3.58% | 1.3% | -11.66% |
| O=C(Cn1nc2c(Oc3ccccc3)nccn2c1=O)Nc1ccc(Br)cc1F | -1.93% | 5.04% | -11.28% |
| CC1CCc2c(sc3ncn4c(=O)n(CC(=O)Nc5ccc6c(c5)CCC6)nc4c23)C1 (stereo not drawn) | 13.08% | 4.62% | -27.54% |
| Cc1ccc(Oc2nccn3c(=O)n(CC(=O)N4CCN(c5ccccc5F)CC4)nc23)cc1 | 13.64% | -0.66% | -23.01% |
| COc1ccc(-n2ccn3c(-c4ccc([N+](=O)[O-])cc4)nnc3c2=O)cc1Cl | 9.41% | 5.76% | -13.11% |
| Cc1ccc(-c2cc3c4nn(CC(=O)NCc5ccccc5Cl)c(=O)n4ccn3n2)cc1C | 7.47% | -1.05% | -5.01% |
| O=c1n(Cc2ccccc2F)nc2ccc(S(=O)(=O)N3CCCCCC3)cn12 | 2.58% | 0.84% | -9.24% |
| O=c1n(Cc2ccc(Cl)cc2)nc2ccc(-c3ccccc3)nn12 | 18.04% | 2.75% | -18.7% |
| CC(C)CCNC(=O)Cn1nc2n(Cc3ccco3)c(=O)c3sccc3n2c1=O | 8.27% | 3.16% | -8.69% |
| COC(=O)c1cccc(NC(=O)Cn2nc3c(N4CCC(C)CC4)nccn3c2=O)c1 | 5.33% | 2.15% | -12.99% |
| COc1ccc(-c2cc3c4nn(CC(=O)Nc5ccc(F)cc5)c(=O)n4ccn3n2)cc1 | 1.02% | 15.17% | -16.6% |
| Cc1ccc(Oc2nccn3c(=O)n(CC(=O)Nc4ccc(C)cc4Br)nc23)cc1 | 1.71% | 0.3% | -4.1% |
| CN(C(=O)Cn1nc2n(Cc3ccco3)c(=O)c3sccc3n2c1=O)c1ccccc1 | -0.68% | 2.07% | -9.74% |
| C=Cc1ccc(Cn2nc3c(=O)n(-c4ccc(C)c(C)c4)ccn3c2=O)cc1 | 9.34% | 3.74% | -5.84% |
| COc1ccc(-n2ccn3c(=O)n(Cc4cc(C)ccc4C)nc3c2=O)cc1Cl | 9.01% | 1.96% | -5.13% |
| Cc1ccc(NC(=O)c2ccc3nnc(SCC(=O)Nc4ccc(Br)cc4)n3c2)cc1 | 8.72% | 1.55% | -17.05% |
| CC(C)c1nnc2c(SCC(=O)Nc3cccc(Cl)c3)nc3ccccc3n12 | 10.95% | 2.12% | -14.08% |
| CC(C)c1nnc2c(=O)n(CC(=O)Nc3ccc(Cl)cc3)c3ccccc3n12 | 16.79% | 3.6% | -17.29% |

Source: ChEMBL document CHEMBL4513146, “CO-ADD screening of Karazin Kharkiv National University (Ukraine) compounds”
